Experimental data from PubChem BioAssay AID449762 (Southern Research Specialized Biocontainment Screening …, 2010).
Out of some 330,000 compounds screened, about 1,900 (0.58%) were called active. Roughly 4% stayed inconclusive and do not appear here. No stated cut-off is given here; in the data, inconclusive means inhibition above about 70% without an active follow-up result; inactive means below that. The list is a sample of the results. Entries with a potency or affinity are not part of this list. Where a SMILES comes first, the peptide text is derived from it. [ ]: non-standard residue; d: D form. The star is where a group is joined. ξ: configuration not given here. Cbz = O=C(OCc1ccccc1)*; ξS = NC(CO)C(=O)O

assay: M. tuberculosis growth inhibition, HTS (AID 449762);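 further: bacterial growth assessed after seven days of incubation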; conditions: M. tuberculosis H37Rv growth inhibition, 7H9 media; at 25 µM; stronger effect = higher value

SMILES | inhibition
Cc1cnc(C(=O)Nc2cccc3ncccc23)cn1 | -2.6% (inactive)
Cc1c(C)c(C)c(CO/N=C/c2cccs2)c(C)c1C | -0.39% (inactive)
COc1cc(NCCCCCCCN)c2ncccc2c1 | 7.02% (inactive)
COc1cc(NC(C)CCCN)c2ncccc2c1Oc1ccccc1 (stereo unspecified) | -3.95% (inactive)
CCCCC(=O)Nc1cccc(-c2nn3c(C)nnc3s2)c1 | 8.49% (inactive)
O=C1NN(c2cccc(Br)c2)C(=O)/C1=C\c1ccc(O)cc1 | 1.89% (inactive)
Cc1cc(/C=C2/C(=O)NN(c3ccccc3)C2=O)c(C)n1-c1ccc(O)cc1 | 5.28% (inactive)
CN(CC1COc2ccccc2O1)C(=S)NC1CCCCC1 (stereo unspecified) | -4.56% (inactive)
Cc1c(Cl)c([N+](=O)[O-])nn1Cc1ccc(C(=O)N/N=C\c2ccccn2)o1 | 0.01% (inactive)
Cc1nn(Cc2ccc(C(=O)NN)o2)c(C)c1Cl | -6.65% (inactive)
COc1cc(/C=N\NC(=O)c2ccc(Cn3nc([N+](=O)[O-])c(Cl)c3C)o2)ccc1O | -5.71% (inactive)
Cc1ccc(CNC(=O)c2ccc(Cn3nc(C)c(Cl)c3C)o2)cc1 | -10.1% (inactive)
COc1ccc(NC(=O)C(C)N(C)Cc2ccc3ccccc3c2)cc1 (stereo unspecified) | 0.65% (inactive)
NC(N)=NCCCC(NC(=O)c1ccccc1)C(=O)Nc1ccc2ccccc2c1 (stereo unspecified) | 69.1% (inactive)
O=C(CSc1ccc2nnc(-c3ccc(F)cc3)n2n1)NCc1ccco1 | -4.01% (inactive)
CC1(C)C([N+](=O)[O-])C(c2ccc(Cl)cc2)NC(c2ccc(Cl)cc2)C1[N+](=O)[O-] (stereo unspecified) | 61.2% (inactive)
CCOc1ccc(NC(=O)CSc2ccc3nnc(-c4cccnc4)n3n2)cc1 | -11.5% (inactive)
CCN(CC)C(=S)Nc1ccc(Cl)c(Cl)c1 | 7.74% (inactive)
O=C(Cc1ccccc1)NNC(=O)Nc1ccc(Cl)c(Cl)c1 | 9.99% (inactive)
Cc1ccc2nc(CSc3nnc(-c4ccncc4)n3C)cc(=O)n2c1 | -4.97% (inactive)
CCc1nc(SCc2nnc(-c3ccc(C)cc3)o2)c2c(C)c(C)sc2n1 | -15.8% (inactive)
O=C1NCC(c2ccccc2)C1C(=O)N/N=C\c1ccc(-c2cccc(Cl)c2Cl)o1 (stereo unspecified) | 24.5% (inactive)
O=C1NCC(c2ccccc2)C1C(=O)N/N=C/c1ccc(Cl)s1 (stereo unspecified) | -0.33% (inactive)

SMILES | inhibition
COCCNC(=O)C1CC2Cn3c(nc4cc(Cl)c(Cl)cc43)C2N1C (stereo unspecified) | 2.07% (inactive)
O=C(NCC1CCCO1)c1cc([N+](=O)[O-])ccc1N1CCC(Cc2ccccc2)CC1 (stereo unspecified) | 32.2% (inactive)
CCNC(=O)C(Cc1ccccc1)NC(=O)OCc1ccccc1 (stereo unspecified) | -4.3% (inactive)
CCOC(=O)CNC(=O)C(CO)NC(=O)OCc1ccccc1 (stereo unspecified) (Cbz-[ξS]-Gly-OEt) | 5.25% (inactive)
COc1cc(OC)cc(C(=O)N[C@H](C(=O)Nc2ccc(NC(C)=O)cc2)C(C)C)c1 | -0.98% (inactive)
O=c1c(Cc2ccccc2)c(O)ccn1Cc1ccc2c(c1)OCO2 | 3.04% (inactive)
O=C(Nc1cc(=O)[nH]c2ncnn12)c1ccco1 | -17.4% (inactive)
O=C(Nc1cc(=O)[nH]c2nc(-c3ccccc3)nn12)c1ccc(Cl)cc1 | -2.49% (inactive)
COCCN(C(=O)COC(=O)/C=C/c1ccc(C)o1)c1c(N)n(Cc2ccccc2)c(=O)[nH]c1=O | -11.7% (inactive)
COc1ccccc1N1CCN(C(=O)C2CC=CCC2C(=O)O)CC1 (stereo unspecified) | -1.32% (inactive)
COc1cccc2c1OCC(C(=O)O)C2 (stereo unspecified) | -0.01% (inactive)
Cc1ccc(C)c(NNC(=O)C(=O)NNc2cc(C)ccc2C)c1 | 52.8% (inactive)
Cc1ccc(C)c(NC(=S)N(C)C)c1 | 1.85% (inactive)
O=C(Nc1cccc(S(=O)(=O)N2CCCCC2)c1)c1ccc2ncsc2c1 | -3.33% (inactive)
CC(=O)c1cccc(NC(=O)c2ccc(S(=O)(=O)N3CCCCC3)cc2)c1 | -2.95% (inactive)
COc1ccc(N(C(=O)Cn2cnc3ccccc32)C(C(=O)NC2CCCCC2)c2ccccc2)cc1 (stereo unspecified) | 0.85% (inactive)
COc1ccc(NS(=O)(=O)c2cccc(NC(=O)CNC(C)=O)c2)cc1 | 3.07% (inactive)
CN1C(=O)Cn2c1nc1ccccc12 | 6.02% (inactive)
Cc1ccc(C(O)c2nc3ccccc3n2C)cc1 (stereo unspecified) | 6.67% (inactive)
Cc1cccc(C)c1NC(=S)N(CCN(C)C)C(C)c1ccccn1 (stereo unspecified) | -5.58% (inactive)
CN(Cc1cccs1)C(=O)CCc1c[nH]c2ccccc12 | 4.68% (inactive)
COC(=O)c1ccc(CSc2nc(C(F)F)cc(C)c2C#N)o1 | -2.24% (inactive)
COC(=O)c1ccc(CSc2ncnc3ccccc23)o1 | -4.26% (inactive)

SMILES | inhibition
O=C(NNc1ncnc2ccccc12)c1cccc(Cl)c1 | -0.01% (inactive)
CN(Cc1cccc(F)c1)C(=O)c1cccc(S(=O)(=O)N2CCN(Cc3ccccc3)CC2)c1 | -18.2% (inactive)
Cc1ccc(CNC(=O)c2ccc(NC(=O)C3=CSCCO3)cc2)cc1 | -1.39% (inactive)
O=C(Nc1ccc(C(=O)NCc2ccc(F)cc2)cc1)C1=CSCCO1 | -4.67% (inactive)
Cc1nc(-c2ccc(Cl)cc2)sc1C1(C)CC(c2ccc(Cl)cc2)=NO1 (stereo unspecified) | 0.85% (inactive)
Cc1nc(-c2ccccc2)sc1C1(C)CC(c2ccc(C#N)cc2)=NO1 (stereo unspecified) | -2.7% (inactive)
c1ccc(-c2cc3ccccc3cn2)cc1 | 12.7% (inactive)
Cc1cnc(NC2=NCCC2)s1 | 4.98% (inactive)
CCCNC(=O)c1ccc(COc2ccc(C(C)(C)C)cc2)o1 | 1.87% (inactive)
COc1ccccc1NC(=O)c1nn(-c2ccccc2)ccc1=O | 5.5% (inactive)
CN(CC(=O)NC(=O)NCc1ccco1)Cc1nc2ccccc2c(=O)[nH]1 | -5.09% (inactive)
O=C(OC(C(=O)NCc1ccc2c(c1)OCO2)c1ccccc1F)c1ccco1 (stereo unspecified) | 2.01% (inactive)
C/C(CC(=O)Nc1ccc2c(c1)OCCO2)=N\NC(=O)c1ccccc1Cl | 5.1% (inactive)
COc1ccccc1C(=O)N/N=C(\C)CC(=O)Nc1ccc2c(c1)OCCO2 | 1.17% (inactive)
CC(C)(C)c1ccc(C(=O)NCCCNC(=O)c2ccccn2)cc1 | 8.46% (inactive)
COC(=O)c1c(NC(=O)CCC(=O)O)sc2c1CCCCC2 | 19.9% (inactive)
Nc1nc(Nc2ccccc2)nc(NC2CCCCC2)c1[N+](=O)[O-] | 29.1% (inactive)
COc1ccc(OC)c(Nc2nc(N)c([N+](=O)[O-])c(NC3CCCCC3)n2)c1 | -3.37% (inactive)
COc1ccc(OC)c(S(=O)(=O)N2CCN(C(=O)CCc3ccccc3)CC2)c1 | -9.07% (inactive)
Cc1cccc(C(=O)O/N=C2/CC3CCC2(C)C3(C)C)c1 (stereo unspecified) | 5.89% (inactive)
CC12CCC(C/C1=N\N=C1\NC(=O)/C(=C\c3cccc(Br)c3)S1)C2(C)C (stereo unspecified) | 21.6% (inactive)
COc1ccc(CC(=O)O/N=C(\N)Cc2ccc(OC)c(OC)c2)cc1 | 2.93% (inactive)
O=C1c2ccccc2CN1C(CO)Cc1ccccc1 (stereo unspecified) | -7.4% (inactive)

SMILES | inhibition
COCCNC(=S)N/N=C(\C)CCc1ccc2c(c1)OCO2 | 8.49% (inactive)
C/C(CCc1ccc2c(c1)OCO2)=N\NC(=O)c1ccccc1 | 1.21% (inactive)
O=C(N/N=C/c1ccccc1OC(=O)N1CCOCC1)c1cccs1 | 25.5% (inactive)
COc1ccc(NS(=O)(=O)c2cccc(C(=O)Nc3cccc(C(=O)O)c3)c2)cc1 | -7.77% (inactive)
COc1cc(/C=N/NC(=O)COc2ccccc2C)ccc1OC(=O)c1cccs1 | -7.68% (inactive)
CCOc1cc(/C=N/NC(=O)COc2ccc(C)cc2)ccc1OC(=O)c1cccs1 | 8.62% (inactive)
COC(=O)c1cc(S(=O)(=O)Nc2nn(C)c3ccccc23)oc1C | 1.72% (inactive)
COCCN(C(=O)COC(=O)CSc1ccc2ccccc2c1)c1c(N)n(Cc2ccccc2)c(=O)[nH]c1=O | 0.46% (inactive)
C=CCNC(=O)c1onc(CSc2ccncc2)c1C(=O)NCC=C | -11.3% (inactive)
Cc1ccc(S(=O)(=O)n2nc(C)c(S(=O)(=O)N3CCOCC3)c2C)cc1 | -4.96% (inactive)
O=C(c1cnn2c(C(F)(F)F)cc(-c3ccccc3)nc12)N1CCCCC1c1cccnc1 (stereo unspecified) | 61.7% (inactive)
Cc1ccc(-c2cc(C(F)(F)F)n3ncc(C(=O)N4CCCCC4c4cccnc4)c3n2)cc1 (stereo unspecified) | -0.42% (inactive)
C[C@]12c3[nH]c4ccccc4c3CCN1C(=O)C(CC(=O)NCC13CC4CC(CC(C4)C1)C3)C[C@@H]2C(=O)N1CCCCC1 (stereo partly specified) | 21.5% (inactive)
CC(C)N(C(=O)[C@H]1CC(CC(=O)NCC23CC4CC(CC(C4)C2)C3)C(=O)N2CCc3c([nH]c4ccccc34)[C@]12C)C(C)C (stereo partly specified) | 69.1% (inactive)
COc1cc([N+](=O)[O-])ccc1NC(=O)NCc1ccco1 | -4.54% (inactive)
COc1ccccc1CNC(=O)c1c(-c2ccccc2)nn(-c2ccccc2)c1C | 6.07% (inactive)
CC(=O)c1c(N2CCOCC2)[nH]c(-c2ccccc2)nc1=S | 43.5% (inactive)
CC(=O)c1c(N2CCN(Cc3ccccc3)CC2)[nH]c(-c2ccccc2)nc1=S | -2.96% (inactive)
CC(C)[C@H](NC(=O)[C@@H]1Cc2ccccc2CN1C(=O)OC(C)(C)C)C(=O)NCc1ccco1 | 2.19% (inactive)
COc1ccc([N+](=O)[O-])cc1NS(=O)(=O)c1cccc(C(=O)OC2CCOC2=O)c1 (stereo unspecified) | -6.35% (inactive)
O=C(NCCc1csc(-c2cccnc2)n1)c1ccccc1 | -11.6% (inactive)
O=C1CN(C(=O)OCc2ccccc2)c2ccccc2N1 | -1.7% (inactive)
